According to PubChem BioAssay:
Active and inactive are the calls of the source. Unless noted, no rule for the calls is given here.

Assays:
[1] = anti-His antibody binders, primary screen, artefact control for SMM control protein annotation, biochemical, small-molecule microarray, 635 nm fluorescence (AID 1128); settings: anti-His Alexa647 antibody binding, higher = more signal;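 also: score merges feature fluorescence with signal-to-noise for each printed compound spot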
[2] = tested on: Human papillomavirus type 1a E7 protein (residues 1-88); assay: HPV1a E7 small-molecule binders, primary screen, biochemical, small-molecule microarray, residues 1-88, 635 nm (AID 1129); settings: small-molecule microarray binding, fluorescence 635 nm; higher = more signal
[3] = biological target: Focal adhesion kinase 1 (Homo sapiens) (UniProt Q05397); assay: small-molecule microarray binders of FAK, primary screen, biochemical, 635/667 nm fluorescence, BSA, DTT (AID 1130); settings: PTK2 binding, 635 nm fluorescence, higher = more signal;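 also: composite of spot emission at 667 nm and signal to noise over triplicate slides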
Chain of Focal adhesion kinase 1 (Homo sapiens) (Q05397 whole entry, looked up): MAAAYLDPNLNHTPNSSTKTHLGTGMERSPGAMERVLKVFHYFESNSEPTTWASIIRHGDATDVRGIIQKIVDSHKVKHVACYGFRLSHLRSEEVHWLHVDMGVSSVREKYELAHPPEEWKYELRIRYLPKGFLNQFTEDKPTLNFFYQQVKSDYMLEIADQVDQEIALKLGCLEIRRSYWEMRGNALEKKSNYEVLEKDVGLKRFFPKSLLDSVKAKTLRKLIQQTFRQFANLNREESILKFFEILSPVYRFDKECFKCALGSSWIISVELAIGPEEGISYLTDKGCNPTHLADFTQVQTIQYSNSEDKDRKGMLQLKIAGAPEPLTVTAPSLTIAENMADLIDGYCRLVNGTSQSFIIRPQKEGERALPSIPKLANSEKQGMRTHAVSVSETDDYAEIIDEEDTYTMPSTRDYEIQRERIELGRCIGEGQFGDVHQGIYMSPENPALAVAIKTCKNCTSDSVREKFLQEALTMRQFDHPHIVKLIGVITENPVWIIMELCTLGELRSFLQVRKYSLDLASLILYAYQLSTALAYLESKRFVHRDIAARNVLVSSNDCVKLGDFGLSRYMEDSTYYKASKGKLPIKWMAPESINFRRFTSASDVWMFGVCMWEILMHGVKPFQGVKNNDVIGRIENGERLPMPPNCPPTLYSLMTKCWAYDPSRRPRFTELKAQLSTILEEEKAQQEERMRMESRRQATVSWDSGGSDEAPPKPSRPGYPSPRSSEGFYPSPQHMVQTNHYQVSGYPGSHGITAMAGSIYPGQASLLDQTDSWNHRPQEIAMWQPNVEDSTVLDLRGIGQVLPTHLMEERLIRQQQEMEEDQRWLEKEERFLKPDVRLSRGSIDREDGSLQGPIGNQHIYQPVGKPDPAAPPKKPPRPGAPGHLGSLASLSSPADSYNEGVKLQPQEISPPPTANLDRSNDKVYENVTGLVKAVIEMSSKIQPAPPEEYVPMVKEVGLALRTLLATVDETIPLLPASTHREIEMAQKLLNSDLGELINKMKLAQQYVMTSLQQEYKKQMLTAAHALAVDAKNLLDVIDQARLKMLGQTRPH

[4] = tested on: Fibrinogen (Alexa647-labelled); assay: fibrinogen binders on compound microarrays, profiling panel, artefact control for SMM control-protein annotation, biochemical, small-molecule microarray, 635/667 nm fluorescence (AID 1131); settings: fibrinogen-A647 binding fluorescence, higher = more signal;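 also: z-score merges 667 nm fluorescence with per-spot signal-to-noise over triplicate slides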
[5] = biological target: Follistatin (Homo sapiens) (UniProt P19883); assay: follistatin binders on small-molecule microarrays, primary screen, biochemical, small-molecule microarray, 635/667 nm fluorescence (AID 1132); settings: FST binding, 635 nm fluorescence, higher = more signal
Chain of Follistatin (Homo sapiens) (P19883 whole entry, looked up): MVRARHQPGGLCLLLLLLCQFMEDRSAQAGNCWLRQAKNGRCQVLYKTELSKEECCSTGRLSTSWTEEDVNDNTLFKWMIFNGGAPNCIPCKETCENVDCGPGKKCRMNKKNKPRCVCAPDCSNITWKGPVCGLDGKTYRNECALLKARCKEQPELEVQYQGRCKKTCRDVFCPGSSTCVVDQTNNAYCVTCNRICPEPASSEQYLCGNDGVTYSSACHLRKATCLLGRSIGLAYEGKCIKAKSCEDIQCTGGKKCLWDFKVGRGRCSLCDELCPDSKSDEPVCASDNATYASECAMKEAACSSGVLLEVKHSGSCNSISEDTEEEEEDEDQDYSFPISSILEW

[6] = biological target: Fibroblast growth factor 2 (Homo sapiens) (UniProt P09038); assay: FGF2 binders on small-molecule microarrays, primary screen, biochemical, small-molecule microarray, 635/667 nm fluorescence (AID 1133); settings: small-molecule microarray binding, FGF2, fluorescence 635/667; higher = more signal
Chain of Fibroblast growth factor 2 (Homo sapiens) (P09038 whole entry, looked up): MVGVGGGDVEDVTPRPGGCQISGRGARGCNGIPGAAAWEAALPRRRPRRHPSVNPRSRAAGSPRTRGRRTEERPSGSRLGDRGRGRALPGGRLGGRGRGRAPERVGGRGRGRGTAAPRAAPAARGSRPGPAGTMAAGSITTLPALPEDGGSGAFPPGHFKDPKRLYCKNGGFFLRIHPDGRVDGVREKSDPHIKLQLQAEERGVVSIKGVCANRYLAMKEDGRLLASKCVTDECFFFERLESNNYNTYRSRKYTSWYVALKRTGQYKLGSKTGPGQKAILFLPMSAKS

[7] = mitochondrial membrane potential change in A549 cells, profiling panel, cell-based, JC-1 fluorescence, basal, 24 h, 100 nL (AID 1138); settings: higher = more signal;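 also: A549 lung adenocarcinoma cells under basal conditions with no added stimulus; test concentration not given here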
Lefty1 = Lefty1 binders on small-molecule microarrays, primary screen, biochemical, small-molecule microarray, 635/667 nm fluorescence (AID 1139); settings: small-molecule microarray binding, fluorescence 635/667; higher = more signal
[8] = tested on: wheat germ agglutinin (Triticum aestivum), Alexa647-labelled; assay: wheat germ agglutinin binders on compound microarrays, profiling panel, artefact control for SMM control-protein annotation, biochemical, small-molecule microarray, 635/667 nm fluorescence (AID 1140); settings: WGA-A647 binding, 635 nm fluorescence, higher = more signal;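 also: score merges 667 nm feature emission with signal to noise over triplicate slides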
[9] = biological target: Luciferin 4-monooxygenase (Photinus pyralis) (UniProt P08659); assay: firefly luciferase enzyme inhibitors, primary screen, biochemical, luminescence, purified enzyme, 2006 set (AID 1141); settings: SteadyGlo luminescence, 30 min, higher = more signal, called active from +8 up or from −8 down;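 also: cell-free assay with purified firefly luciferase at 100 ng per well in PBS; test concentration not given here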
Chain of Luciferin 4-monooxygenase (Photinus pyralis) (P08659 whole entry, looked up): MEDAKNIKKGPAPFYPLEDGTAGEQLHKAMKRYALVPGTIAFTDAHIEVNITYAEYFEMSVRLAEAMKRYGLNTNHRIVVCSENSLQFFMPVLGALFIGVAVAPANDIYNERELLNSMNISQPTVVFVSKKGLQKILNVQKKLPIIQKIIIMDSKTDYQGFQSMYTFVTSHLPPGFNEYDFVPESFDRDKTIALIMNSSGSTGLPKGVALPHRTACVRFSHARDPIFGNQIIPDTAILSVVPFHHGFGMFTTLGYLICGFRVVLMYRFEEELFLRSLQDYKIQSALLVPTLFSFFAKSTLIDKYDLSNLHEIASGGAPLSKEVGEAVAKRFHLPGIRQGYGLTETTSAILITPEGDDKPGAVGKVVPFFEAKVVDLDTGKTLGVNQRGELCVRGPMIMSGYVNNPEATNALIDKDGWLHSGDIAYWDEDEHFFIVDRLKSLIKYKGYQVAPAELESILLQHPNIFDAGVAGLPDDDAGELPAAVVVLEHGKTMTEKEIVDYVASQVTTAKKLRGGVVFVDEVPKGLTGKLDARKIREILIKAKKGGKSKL

[10] = tested on: Wnt5a (protein binding on small-molecule microarray); assay: Wnt5a binders on small-molecule microarray, primary screen, biophysical, 635/667 nm fluorescence (AID 1142); settings: 635 nm fluorescence, higher = more signal;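 also: fluorescence read at 667 nm with signal to noise per printed feature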
[11] = cell viability in Huh7 cells, primary screen, cytotoxicity control for HCV replication inhibitor project, CellTiter-Glo luminescence, basal, 48 h (AID 1143); settings: Huh7 HCV replicon, higher = more signal, called active from +8 up or from −8 down;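 also: Huh7 hepatoma cells carrying a hepatitis C replication reporter with no stimulus; test concentration not given here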
[12] = P. aeruginosa biofilm formation inhibitors, primary screen, PAO1 strain, BacTiter-Glo luminescence, LB-PBS (AID 1144); settings: 12 h, higher = more signal
[13] = CREB reporter modulators without forskolin, primary screen, cell-based, PC12, CRE-LacZ reporter, unstimulated (AID 1145); settings: no forskolin, luminescence, 4.5 h, higher = more signal, called active from +8 up or from −8 down
[14] = CREB reporter modulators under forskolin, primary screen, cell-based, PC12, CRE-LacZ reporter, forskolin-stimulated (AID 1146); settings: luminescence, 4.5 h, higher = more signal, called active from +8 up or from −8 down;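 also: PC12 cells with 6xCRE LacZ reporter stimulated by forskolin 10 µM; beta-galactosidase reporter signal reflecting CREB driven transcription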
[15] = biological target: Streptavidin (Streptomyces avidinii) (UniProt P22629); assay: streptavidin binders on small-molecule microarray, primary screen, artefact control for SMM compound annotation, biophysical, 635/667 nm fluorescence (AID 1147); settings: streptavidin binding, higher = more signal;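 also: signal reflects streptavidin binding to arrayed compounds as a control protein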
Chain of Streptavidin (Streptomyces avidinii) (P22629 whole entry, looked up): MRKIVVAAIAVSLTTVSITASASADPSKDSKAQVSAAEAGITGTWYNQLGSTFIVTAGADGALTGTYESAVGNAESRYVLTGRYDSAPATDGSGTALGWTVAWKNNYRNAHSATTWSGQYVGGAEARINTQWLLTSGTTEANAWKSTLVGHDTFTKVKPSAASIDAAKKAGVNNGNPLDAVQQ

[16] = small-molecule binders of probe aInhba, primary screen, biochemical, small-molecule microarray, 635/667 nm fluorescence (AID 1148); settings: higher = more signal;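 also: score merges 667nm spot fluorescence with signal-to-noise for antibody binding to printed compounds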
Torsin-1A (Homo sapiens) [17] = biological target: Torsin-1A (Homo sapiens) (UniProt O14656); assay: torsin A binders from cell lysate, primary screen, small-molecule microarray, wild-type, 635/667 nm (AID 1149); settings: COS7 hTOR1A-WT lysate, 635 nm fluorescence, higher = more signal
Chain of Torsin-1A (Homo sapiens) (O14656 whole entry, looked up): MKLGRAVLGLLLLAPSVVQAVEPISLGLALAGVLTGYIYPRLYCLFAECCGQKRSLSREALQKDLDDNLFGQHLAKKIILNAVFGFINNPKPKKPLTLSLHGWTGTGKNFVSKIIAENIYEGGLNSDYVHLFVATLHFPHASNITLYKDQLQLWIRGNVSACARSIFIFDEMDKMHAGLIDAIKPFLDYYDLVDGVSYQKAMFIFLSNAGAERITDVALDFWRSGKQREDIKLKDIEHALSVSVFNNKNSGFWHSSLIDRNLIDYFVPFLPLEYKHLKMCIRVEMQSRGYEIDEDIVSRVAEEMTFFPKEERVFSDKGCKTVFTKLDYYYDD

Torsin-1A (Homo sapiens) [18] = biological target: Torsin-1A (Homo sapiens) (UniProt O14656); assay: small-molecule binders of mutant TOR1A in lysate, primary screen, cell lysate, small-molecule microarray, COS7 lysate, 635/667 nm fluorescence (AID 1150); settings: COS7 hTOR1A mutant lysate, 635 nm fluorescence, higher = more signal;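 also: score pools 667 nm emission and signal to noise measuring lysate protein binding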
[19] = tested on: Sonic hedgehog protein (Shh); assay: small-molecule binders of Shh protein, primary screen, biochemical, small-molecule microarray, 635/667 nm fluorescence (AID 1151); settings: small-molecule microarray binding, 635 nm fluorescence; higher = more signal;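 also: Shh protein binding to compounds spotted on small-molecule microarray slides; score combines spot fluorescence intensity with signal-to-noise across triplicate slides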

| Compound | composite z-score [1] | composite z-score [2] | composite z-score [3] | composite z-score [4] | composite z-score [5] | composite z-score [6] | z-score [7] | composite z-score (Lefty1) | composite z-score [8] | z-score [9] | composite z-score [10] | z-score [11] | z-score [12] | z-score [13] | z-score [14] | composite z-score [15] | composite z-score [16] | composite z-score (Torsin-1A (Homo sapiens) [17]) | composite z-score (Torsin-1A (Homo sapiens) [18]) | composite z-score [19] |
| --- | --- | --- | --- | --- | --- | --- | --- | --- | --- | --- | --- | --- | --- | --- | --- | --- | --- | --- | --- | --- |
| CCOC(=O)C[C@H]1[C@H](OC(=O)c2ccccc2-c2ccccc2)[C@@H](NC(=O)c2ccc(-c3ccccc3)cc2)c2cc(OCCCO)ccc2N1C(=O)c1ccc2ccccc2n1 | 0.792 | 0.472 | -0.0377 | 0.456 | 0.57 | 0.496 | 0.687 | 0.871 | 0.181 | 0.555 (inactive) | 0.0868 | 0.0395 (inactive) | -0.437 (inactive) | -0.686 (inactive) | 0.254 (inactive) | 0.245 | -0.106 | 0.306 | 0.554 | 0.701 |
| C=CCNC(=O)[C@H]1[C@@H]2C(=O)O[C@@H](c3ccccc3)[C@@H](c3ccccc3)N2[C@@H](c2ccc(O)cc2)[C@]12C(=O)N(C(=O)OCCOC)c1ccccc12 | 3.08 | 1.24 | 0.484 | 0.886 | 0.852 | 0.198 | -0.8 | 0.31 | 0.708 | -0.109 (inactive) | 0.381 | -2.03 (inactive) | 0.309 (inactive) | 0.128 (inactive) | 5.62 (inactive) | -0.0654 | 0.122 | 0.265 | 1.02 | 1.11 |
| C=C(C)c1cc2c(c(CCCCCC)n1)[Si](C(C)C)(C(C)C)OC2 | 0.18 | -1.15 | -0.534 | -1.93 | -0.522 | -1.45 | -1.17 | -0.174 | -1.19 | 0.903 (inactive) | -0.712 | -0.342 (inactive) | 0.582 (inactive) | 0.367 (inactive) | 0.0246 (inactive) | -1.01 | -0.159 | -1.74 | -1.05 | -0.351 |
| COc1ccc(C#Cc2ccc3c(c2)[C@]2(C(=O)N3)[C@H](c3ccc(O)cc3)N3[C@H](c4ccccc4)[C@H](c4ccccc4)OC(=O)[C@H]3[C@@H]2C(=O)O)cc1 | 2.03 | 1.06 | 0.324 | 0.457 | 0.127 | -0.218 | -2.05 | -0.211 | -0.178 | -1.37 (inactive) | 0.136 | -4.66 (inactive) | -1.04 (inactive) | 0.478 (inactive) | -0.478 (inactive) | 0.942 | 0.11 | 0.0897 | 0.721 | 0.248 |
| CCOC(=O)c1ccc(NC(=O)O[C@H]2[C@H](OC(=O)Nc3ccc4c(c3)OCO4)[C@@H](OC(=O)Nc3ccc4c(c3)OCO4)[C@@H](OC)O[C@@H]2CO)cc1 | 2.28 | 1.22 | 0.891 | 0.992 | 1.26 | 1.12 | -1.05 | 0.793 | 1.16 | -7.83 (inactive) | 0.332 | -1.23 (inactive) | 0.164 (inactive) | 0.148 (inactive) | -0.557 (inactive) | 0.398 | 0.38 | 0.164 | 0.676 | 1.73 |
| CO[C@H]1O[C@H](CO)[C@@H](OC(=O)Nc2ccccc2-c2ccccc2)[C@H](OC(=O)Nc2ccc3c(c2)OCO3)[C@H]1OC(=O)Nc1ccc2c(c1)OCO2 | 1.02 | 1.24 | 1.11 | 0.941 | 1.23 | 0.993 | -0.499 | 0.63 | 1.1 | -6.15 (inactive) | 0.35 | -1.48 (inactive) | -0.158 (inactive) | 0.792 (inactive) | -0.97 (inactive) | 0.144 | 0.271 | 0.5 | 0.723 | 1.42 |
| COc1ccc([Si](C)(C)[C@@H]2[C@@H](CC(=O)N(CCO)Cc3ccccc3)O[C@]3(C(=O)N(Cc4cccc(N5C(=O)c6cccc7cccc5c67)c4)c4ccccc43)[C@H]2C)cc1 | 0.63 | -0.46 | 0.994 | 0.725 | 1.1 | 1.72 | -0.538 | 0.972 | 0.369 | 0.187 (inactive) | -0.164 | -5.84 (inactive) | -1.02 (inactive) | -0.999 (inactive) | -0.823 (inactive) | -0.24 | -0.0762 | -0.0207 | 0.502 | 0.982 |
| CC(C)C(CO)N1C(=O)[C@@H]2C3C(=O)OCCC/C=C\[C@H]3OC23C=CCN(C(C)(C)C)C(=O)[C@@H]13 (stereo not given in full) | -0.539 | -0.768 | -0.147 | -2.19 | -0.895 | -0.363 | -0.0938 | -0.404 | -1.04 | -0.197 (inactive) | -0.0407 | -0.162 (inactive) | 1.19 (inactive) | -0.0778 (inactive) | -0.205 (inactive) | -0.542 | -0.231 | 0.16 | 0.3 | 0.5 |
| COC(=O)Cn1c(C(=O)N(C)C)cc2c1C[C@H]1CN(C(=O)c3ccccc3)[C@@](Cc3ccc(F)cc3)(C(=O)OC)[C@@H]21 | 2.12 | 1.02 | 1.25 | 0.19 | -0.258 | 0.386 | 0.354 | -0.278 | 1.3 | 0.897 (inactive) | 0.398 | -0.725 (inactive) | -0.625 (inactive) | 0.207 (inactive) | -0.106 (inactive) | 0.124 | 0.382 | 0.245 | -0.068 | -0.238 |
| CCC(CC)C(O)C1C=CC2C(=O)N(c3ccccc3)C(=O)C2N1Nc1ccc(C(C)C)cc1 (stereo not given) | 0.489 | 1.22 | 0.902 | 0.978 | 1.01 | 0.524 | -0.202 | 0.0342 | 1.08 | -1.58 (inactive) | 0.578 | -0.382 (inactive) | -0.0181 (inactive) | -0.136 (inactive) | -0.156 (inactive) | 0.792 | -0.0021 | 0.393 | 0.41 | -0.0854 |
